High-throughput results: PubChem, Johns Hopkins Ion Channel Center
In the library only some 2.3% were active in any assay of this set; here they are far more common.
CHT PAM = human CHT allosteric activation | AID 488977 | B-score at 10 µM | Q9GZV3 | hit rate 0.49% among 310,000 | CHT-expressing cells, membrane potential dye, choline EC20; hits give high values; LV-AA mutant CHT in HEK293 cells;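 active means initial fluorescence not abnormally high and integrated response B-score, plate-corrected, over 3 SD above library mean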
Target sequence (Q9GZV3 whole entry, looked up): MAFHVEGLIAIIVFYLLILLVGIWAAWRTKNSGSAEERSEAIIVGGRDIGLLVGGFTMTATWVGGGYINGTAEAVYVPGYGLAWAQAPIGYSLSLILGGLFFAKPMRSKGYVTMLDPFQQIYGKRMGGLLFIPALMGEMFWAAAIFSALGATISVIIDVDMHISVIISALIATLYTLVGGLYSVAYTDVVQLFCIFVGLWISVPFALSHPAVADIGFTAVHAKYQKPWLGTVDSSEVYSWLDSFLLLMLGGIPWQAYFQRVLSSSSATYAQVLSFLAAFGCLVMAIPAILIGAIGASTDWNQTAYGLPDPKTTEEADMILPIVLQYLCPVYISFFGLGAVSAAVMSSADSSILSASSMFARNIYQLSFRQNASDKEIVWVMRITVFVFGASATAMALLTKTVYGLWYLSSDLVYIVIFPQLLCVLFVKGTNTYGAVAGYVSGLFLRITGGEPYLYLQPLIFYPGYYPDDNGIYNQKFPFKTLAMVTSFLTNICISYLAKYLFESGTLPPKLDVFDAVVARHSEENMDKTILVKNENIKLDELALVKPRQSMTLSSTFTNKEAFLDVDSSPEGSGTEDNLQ
ANO1 activ = activates or potentiates the mouse TMEM16A chloride channel | hit rate 0.3% among 340,000 | Q8BHY3 | HEK293 TMEM16A/YFP-H148Q/I152L, iodide quench fluorescence; hits give low values | AID 623877 | B-score at 10 µM;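 active means fluorescence-ratio B-score plate-corrected deviation score at least 3 library SD below zero, with starting fluorescence score within 5 deviations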;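 further: channel opened by trigger with iodide after compound preincubation; score built on the fluorescence ratio of max minus min over baseline; more negative score means more quench and so TMEM16A activation or potentiation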
CHT inh = inhibitors of human choline transporter CHT; Q9GZV3; CHT-expressing cells, membrane potential dye, choline response; hits give low values; B-score at 10 µM; hit rate 0.86% among 310,000;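 active means B-score over 3 SD under the library average, and starting fluorescence ratio not unusually high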;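 further: choline stimulus applied at its EC90 after an EC20 pre-addition; B-score computed on integrated fluorescence ratio after choline addition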
ANO1 block = mouse TMEM16A channel inhibition, primary screen | Q8BHY3 | HEK293 TMEM16A/YFP iodide influx fluorescence, ionomycin | normalized B-score (activity score, 25-100; higher = stronger inhibition) at 10 µM | hit rate 1.2% among 310,000;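 active means ratio plate-corrected score three or more library SD toward inhibition, starting fluorescence score within five deviations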;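 further: score derived from kinetic fluorescence span divided by baseline fluorescence per well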
Of the large screens only hits and unclear results are named; the others gave an inactive call.

CC(C)NCC(O)c1cc(O)cc(O)c1 (configuration not stated)	none
N#CC(c1ccccc1)c1ccc(C(=O)c2ccc(F)cc2)cc1 (configuration not stated)	none
O=C1c2ccccc2[C@@H]2C[C@H](NC34CC5CC(CC(C5)C3)C4)[C@@H](O)CCN12	none (no result: CHT PAM, CHT inh, ANO1 block)
S=c1[nH]nc(Cc2cccc3ccccc23)n1-c1ccccc1	ANO1 activ -7.17
O=C(CCCSc1ccccc1)Nc1ccc(Cl)c(S(=O)(=O)N2CCOCC2)c1	none (no result: CHT PAM, CHT inh, ANO1 block)
CCCc1cc(=O)[nH]c(SCC(=O)N2CCCC2=O)n1	none
C#CCOCCOCCOCCNc1nc(N2CCN(C(=O)CCCCCCCCCCNC(=O)[C@H](CCCCN)n3cc(C)nn3)CC2)nc(N2CCN(C(=O)CCCCCCCCCCNC(=O)[C@H](CCCN=C(N)N)n3cc(C[C@@H](C)CC)nn3)CC2)n1	ANO1 block 100 (no result: ANO1 activ)
c1cn2cc(CN3CCOCC3)nc2s1	ANO1 block 25
COc1ccc(NC(=O)CCNS(=O)(=O)c2cc(Br)ccc2Br)cc1S(N)(=O)=O	none
CN(C)C(=O)c1ccc(NC(=O)COC(=O)Cn2cc(C(F)(F)F)ccc2=O)cc1	none (no result: CHT PAM, CHT inh, ANO1 block)
CCC[C@@H]1CCCC/C=C\CCCC(=O)OCCN1C(=O)OC(C)(C)C	none (no result: CHT PAM, CHT inh, ANO1 block)
Cc1ccc(OCCCC(=O)Nc2ccc(S(N)(=O)=O)cc2)cc1	ANO1 activ -5.3
COc1ccc(Cc2nc3c([nH]2)c(=O)n(C)c(=O)n3C)cc1OC	none (no result: CHT PAM, CHT inh, ANO1 block)
CS(=O)(=O)c1ccc(C(=O)Nc2nc(-c3ccco3)c(-c3ccco3)s2)cc1	none (no result: CHT PAM, CHT inh, ANO1 block)
CC(=O)c1ccc(S(=O)(=O)N(C)CC(=O)NCC2CCCCC2)cc1	none
O=C(Nc1ccc(S(=O)(=O)Nc2ccccc2)cc1)C1COc2ccccc2O1 (configuration not stated)	none
CN(c1ccc(C(=O)Nc2cccnc2)cc1)S(=O)(=O)c1ccccc1	ANO1 activ -5
c1ccc(CCNc2ncnc3scc(C4COc5ccccc5O4)c23)cc1 (configuration not stated)	none
CC(C)n1nnnc1C(c1ccc(F)cc1)N1CCN(C2CCCC2)CC1 (configuration not stated)	none (no result: CHT PAM, CHT inh, ANO1 block)
CN(Cc1nc2ccccc2c(=O)[nH]1)C(=O)c1cccc(NC(=O)c2cccs2)c1	none (no result: CHT PAM, CHT inh, ANO1 block)
Nc1cccc(Nc2nc(OC(C(F)(F)F)C(F)(F)F)nc(OC(C(F)(F)F)C(F)(F)F)n2)c1	ANO1 block 100
CC(=O)N1c2ccc(N=Cc3cc(Br)cc(Br)c3O)cc2CC1C (configuration not stated)	CHT inh -5.34 (no result: ANO1 activ)
Cc1csc(=O)n1CCC(=O)OCc1nnc(-c2ccc(Cl)cc2)o1	none (no result: CHT PAM, CHT inh, ANO1 block)
Nc1nnc(-c2ccc(F)cc2)s1	none
CCCCN(C)C(=S)Nc1ccc2nc(N3CCN(CC)CC3)cc(C)c2c1	none
CCOC(=O)c1ccc(S(=O)(=O)NCCNCc2ccccc2)cc1	none (no result: CHT PAM, CHT inh, ANO1 block)
Cc1ccc(NCSc2ccc(Cl)cc2)cc1	none (no result: CHT PAM, CHT inh, ANO1 block)
CCN(CC)S(=O)(=O)c1cc(C)ccc1NC(=S)Nc1cccnc1	ANO1 block 25
O=c1oc2ccccc2c2c1ncn2CCN1CCOCC1	none
CCc1cc(=O)oc2cc(C)cc(OCC(=O)NCCCN3CCOCC3)c12	none
COc1cc(/C=C(/C#N)c2nc3ccccc3[nH]2)ccc1OC(=O)c1ccco1	ANO1 activ -4.83
CCOc1cccc2sc(N(CCN(C)C)C(=O)c3cc4ccccc4cc3OC)nc12	none
Cc1cc(C(=O)OCC(=O)NCc2ccco2)c(C)n1-c1ccc(F)cc1	CHT inh -6.3
COc1ccc(C(OCC(O)CNCCc2ccccc2)c2ccc(OC)cc2)cc1 (configuration not stated)	none
CCN(CC)C(=O)CC(c1ccc(OC)cc1)c1c(O)cc(OC)cc1OC (configuration not stated)	ANO1 activ -9.9
COc1ccccc1N1CCN(C(=O)C2CCCN(S(=O)(=O)c3ccc4c(c3)CCCN4C(C)=O)C2)CC1 (configuration not stated)	ANO1 block 25
CN=C1S/C(=C\c2ccc(O)c(OC)c2)C(=O)N1C	none
CC1CCCC(NC(=O)C2CCN(S(=O)(=O)c3cccc4nonc34)CC2)C1C (configuration not stated)	none
O=C(Nc1ccccc1C(=O)Nc1nnc(C(F)(F)F)s1)c1ccccc1	ANO1 activ -6.2, ANO1 block 100
O=C(NCc1nnnn1-c1ccc(F)c(F)c1)c1ccc(S(=O)(=O)N2CCOCC2)cc1	none
NC(=O)c1cc(S(=O)(=O)NCc2ccc(F)cc2)cs1	ANO1 activ -14
Cc1n[nH]c(C)c1N1C(=O)c2cccc3c(Br)ccc(c23)C1=O	CHT inh -7.4
O=C(Nc1cc(Cl)ccc1-n1cncn1)c1ccc([N+](=O)[O-])s1	none
Cc1ccc(S(=O)(=O)N2[C@@H](c3ccc(Cl)cc3)C(C(=O)O)=CC[C@H]2c2cccc(Cl)c2)cc1	ANO1 block 100
C=C(CN(C)C)C(=O)c1cc(C)ccc1C	none (no result: CHT PAM, CHT inh, ANO1 block)
O=C(CCc1ccccc1)Nc1ccncc1	none
Cc1ccc(S(=O)(=O)N(CC(=O)N2CCC(C)CC2)c2cccc(C)c2)cc1	ANO1 block 25
CC(C)[C@H](NC(=O)c1ccccc1)C(=O)Nc1ccc2c(c1)OCO2	none (no result: CHT PAM, CHT inh, ANO1 block)
COCc1c(C#N)c(NCc2cc(OC)c(OC)c(OC)c2)nc(C)c1[N+](=O)[O-]	ANO1 block 25
CCN(CC)S(=O)(=O)c1ccc(/C=C/C(=O)Nc2ccc(Br)cc2F)cc1	ANO1 block 100
Cc1ccc(C2(C)NC(=O)N(CC(=O)Nc3ccc(S(=O)(=O)Nc4nccs4)cc3)C2=O)cc1 (configuration not stated)	none
Cc1cccc(C)c1OC(=O)c1ccccc1	none (no result: CHT PAM, CHT inh, ANO1 block)
Cc1ccc(NC(=O)COC(=O)CCc2c(C)nc3nc(N)nn3c2C)cc1C	ANO1 activ -23 (no result: CHT PAM, CHT inh, ANO1 block)
Cc1ccc2sc(NNC(=O)c3cc(=O)c4ccccc4o3)nc2c1C	ANO1 block 100
COc1cc(C(=O)N(C)CCOc2ccccc2)ccc1OCC(=O)Nc1cccc(C(F)(F)F)c1	ANO1 block 100
Brc1ccc(CSc2nnc(-c3cccnc3)o2)cc1	CHT inh -6.3
O=C(c1cccc(S(=O)(=O)N2CCN(c3ccc(F)cc3)CC2)c1)N1CCCC(C(F)(F)F)C1 (configuration not stated)	ANO1 block 25
CCOC(=O)c1ccc(NC(=O)C2CCN(S(=O)(=O)c3ccccc3)CC2)cc1	none
O=C(CCC(=O)N1CCOc2ccccc21)NCCCN1CCN(Cc2ccccc2)CC1	none
O=c1cc(-c2c(F)c(F)c(F)c(F)c2F)oc2c(F)c(F)c(F)c(F)c12	ANO1 block 25 (no result: ANO1 activ)
NC1(N)OC(CN2C(=O)c3ccccc3C2=O)CS1 (configuration not stated)	ANO1 block 100
